A selection: hits, their analogues and other compounds. The true share with any hit is near 5.7%.
PI4K2A block: PI4K2A (human) kinase inhibition; purified PI4K2A, ADP-Glo luminescence, 1 h; stronger effect = lower value; activity change, negative = inhibition, % at 76.9 µM; 0.13% of 420,000 active; in the data active means activity change below about -50%; inconclusive means mostly about -30% to -49%
Target sequence (Q9BTU6 whole entry, looked up): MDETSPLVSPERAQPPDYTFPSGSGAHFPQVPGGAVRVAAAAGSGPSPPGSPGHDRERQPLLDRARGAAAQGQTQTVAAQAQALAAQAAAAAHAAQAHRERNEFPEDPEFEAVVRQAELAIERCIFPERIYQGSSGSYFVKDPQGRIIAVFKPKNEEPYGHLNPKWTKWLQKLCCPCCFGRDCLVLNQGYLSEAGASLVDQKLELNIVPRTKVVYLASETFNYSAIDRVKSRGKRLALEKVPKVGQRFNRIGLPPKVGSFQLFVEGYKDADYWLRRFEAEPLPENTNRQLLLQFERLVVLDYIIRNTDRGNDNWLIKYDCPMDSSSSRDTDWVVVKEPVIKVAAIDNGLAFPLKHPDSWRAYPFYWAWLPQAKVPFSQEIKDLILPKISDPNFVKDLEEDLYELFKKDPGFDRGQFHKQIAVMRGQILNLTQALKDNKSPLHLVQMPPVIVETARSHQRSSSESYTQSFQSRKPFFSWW
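PI4K2A activity was measured by ADP-Glo luminescence: enzyme (4 ug/mL stock) and phosphatidylinositol (1.2 mM stock) in Tris pH 7.5/MgCl2/EGTA/Triton X-100 buffer were reacted with ATP (300 microM stock) for one hour at ambient temperature.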
A549 tox: A549 cytotoxicity, counter-screen for Nrf2 inhibitors | A549 ARE-Fluc cells, CellTiter-Fluor viability, 18-24 h | Potency, µM (titrated, usually from 46 µM), actives largely listed as inhibitors | 0.16% of 390,000 active | AID 504648
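Cytotoxicity counterscreen: CellTiter-Fluor fluorescence was measured in A549 ARE_Fluc cells after 18-24 h of compound exposure in a concentration series. The subsequent BugLite luminescent read reports ARE-luciferase activity.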
KB-3-1 tox: KB-3-1 parental cell cytotoxicity. AID 1347075. 1.4% of 400,000 active. Potency, µM (top dose mostly 46.1 µM), hits mostly cytotoxic. KB-3-1 viability, CellTiter-Glo ATP luminescence, 72 h; further: nearly all actives have a fitted effect of over 60% in size
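KB-3-1 cells, DMEM (no phenol red) + 10% FBS; compound by pin transfer, 72 h, 37 °C. Readout: CellTiter-Glo luminescence after 10 min. Data normalized, curve-fitted.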
Nrf2 inh: Nrf2 pathway inhibition; A549 ARE-Fluc reporter, luciferase luminescence, 18-24 h; Potency, µM (top dose mostly 46 µM), most hits filed as inhibitors; 2.1% of 360,000 active; further: nearly all actives have a fitted effect of over 60% in size
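Cells were seeded and rested 2 h, then exposed to compounds for 18-24 h. CellTiter-Fluor was read first as a viability measure. BugLite was added 15 min before the final luminescent read of ARE-luciferase activity in A549 cells.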
Giardia kill: Giardia lamblia killing; Giardia lamblia trophozoite viability; activity change, % at 7.66 µM, hits read low; 0.15% of 340,000 active; in the data active means activity change below about -80%; inconclusive means between about -30% and that limit;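 further: parasites exposed to compound for two days anaerobically before the ATP read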
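Giardia lamblia trophozoites (100 cells/well) were incubated with compounds for 48 h at 37 deg C under anaerobic conditions. Viability was read as ATP content by one-step luminescence after 15-30 min at room temperature.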
KB-V1 cytotox: KB-V1 MDR subline cytotoxicity; AID 1347076; Potency, µM (doses to about 46.1 µM), hits mostly cytotoxic; 3.4% of 400,000 active; KB-V1 MDR cells viability, CellTiter-Glo, 72 h; further: nearly all actives have a fitted effect of over 60% in size
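Readout: CellTiter-Glo luminescence, 10 min after addition. Cells: KB-V1 MDR subline, 72 h at 37 degrees C with compound. Analysis: corrected, normalized data fitted to concentration-effect curves.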
Numbers stand for hits; ! = a repeat was not active. Unless noted, the call rests on the fitted dose curve; in most records, active means well fitted curve in the direction sought with a large enough effect; inconclusive means small, poorly fitted or top-dose-only effect, or another doubt; inactive means no such curve, though single readings can be large; an effect the other way counts as inactive or inconclusive.

For CC(C)(C)c1ccc(C2Sc3ccccc3NC3=C2C(=O)c2ccccc23)cc1 (stereo not drawn) the results were PI4K2A block inactive, A549 tox inconclusive, KB-3-1 tox inconclusive, Nrf2 inh 18µM and KB-V1 cytotox inconclusive.
For O=C(Nc1cccc(-c2cn3ccccc3n2)c1)C1CC1 the results were PI4K2A block inactive, A549 tox inactive, KB-3-1 tox inconclusive, Nrf2 inh inactive, Giardia kill inactive and KB-V1 cytotox 18µM.
O=c1c(S(=O)(=O)c2ccccc2)cn(Cc2ccc(F)cc2)c2cc(N3CCCC3)c(F)cc12 was read as PI4K2A block inactive, A549 tox inactive and Nrf2 inh inactive.
`COc1ccc(S(=O)(=O)N2c3ccc(Cl)cc3[C@@](O)(c3ccccc3Cl)[C@H]2C(=O)N2CCC[C@@H]2C(N)=O)cc1OC` gave PI4K2A block inactive.
For Cc1ccc(S(=O)(=O)N2CC3(COC(C)(C)OC3)C[C@H]2CON2C(C)(C)CCCC2(C)C)cc1 the results were PI4K2A block inactive.
For O=C(NC(=S)N1CCN(c2nc(-c3ccccc3)cs2)CC1)c1cncc(Br)c1 the results were PI4K2A block inactive, A549 tox inactive, KB-3-1 tox inconclusive, Nrf2 inh 23µM, Giardia kill inactive and KB-V1 cytotox inconclusive.
For O=C(c1ccc(Cn2cc(Cl)c([N+](=O)[O-])n2)cc1)N1CCN(Cc2ccccc2)CC1 the results were PI4K2A block inactive, A549 tox inactive, KB-3-1 tox inactive, Nrf2 inh 21µM, Giardia kill inactive and KB-V1 cytotox inconclusive.
`O=C(NCc1ccco1)c1c[nH]c2ccc(S(=O)(=O)Nc3ccc(F)cc3F)cc2c1=O` gave PI4K2A block inactive, A549 tox inactive, KB-3-1 tox inactive, Nrf2 inh inactive and KB-V1 cytotox inactive.
`CC1CC(C)CN(C(=O)c2ccc3c(=O)n(Cc4ccc5c(c4)OCO5)c(=S)[nH]c3c2)C1` (stereo not drawn) gave PI4K2A block inactive, A549 tox inactive, KB-3-1 tox inactive, Nrf2 inh inconclusive, Giardia kill inactive and KB-V1 cytotox 15µM.
For CN(CCCS(=O)(=O)[O-])c1ccc(/C=C/c2ccc3ccccc3[n+]2C)cc1 the results were PI4K2A block inactive, A549 tox inactive, KB-3-1 tox inconclusive, Nrf2 inh inactive, Giardia kill inactive and KB-V1 cytotox inactive.
Screening CN(CC(=O)NCCc1ccccc1)S(=O)(=O)c1cccc2nsnc12 returned PI4K2A block inactive, A549 tox inactive, KB-3-1 tox inactive, Nrf2 inh inactive, Giardia kill inactive and KB-V1 cytotox 9.2µM.
Screening COC(=O)[C@]12C[C@H](CC(=O)NCc3cccc4ccccc34)C(=O)N(Cc3ccc(Cl)cc3Cl)C1=C[C@H](C(C)C)O[C@@H]2C1CC1 returned PI4K2A block inactive.
Cc1ccc(-c2cn(-c3ccc(OC(F)F)cc3)c3[n+]2CCCCC3)cc1 was read as PI4K2A block inactive, A549 tox inactive, KB-3-1 tox inactive, Nrf2 inh inconclusive, Giardia kill inactive and KB-V1 cytotox inactive.
Cc1sc2ncn(CCn3cnc4sc(C)c(C)c4c3=O)c(=O)c2c1C was read as PI4K2A block inactive, A549 tox inactive, KB-3-1 tox inactive, Nrf2 inh 16µM, Giardia kill inactive and KB-V1 cytotox inactive.
CCN(CC)C(=O)CC[C@@H]1CC[C@]2(CCCN(C(=O)c3ccno3)C2)O1 was read as PI4K2A block inactive.
Screening CC(C)n1c(SCC(=O)Nc2nc3ccccc3s2)nc2c1c(=O)n(C)c(=O)n2C returned PI4K2A block inactive, A549 tox inactive, KB-3-1 tox inactive, Nrf2 inh inconclusive, Giardia kill inactive and KB-V1 cytotox inactive.
For CC1CCN(CCCNS(=O)(=O)c2cc3c(cc2Br)CCN3C(=O)C2CC2)CC1 the results were PI4K2A block inactive.
CCOCCCNC(=S)N1CCN(c2nc(-c3ccccc3)cs2)CC1 was read as PI4K2A block inactive, A549 tox inactive, KB-3-1 tox inactive, Nrf2 inh 16µM, Giardia kill inactive and KB-V1 cytotox inconclusive.
For O=C(Nc1ccc2c(c1)OCCO2)C(=O)c1c[nH]c2ccccc12 the results were PI4K2A block inactive, A549 tox inactive, KB-3-1 tox 3.7µM, Nrf2 inh inconclusive, Giardia kill inconclusive and KB-V1 cytotox inactive.
For Cc1cc(C)c(S(=O)(=O)Nc2ccc3c4c(cccc24)CC3)c(C)c1 the results were PI4K2A block inactive, A549 tox inconclusive, KB-3-1 tox 0.731µM, Nrf2 inh inactive, Giardia kill inactive and KB-V1 cytotox 1.3µM.
For CNc1ccc(Br)cc(C(=O)/C=C/c2cccc(Cl)c2Cl)c1=O the results were PI4K2A block inactive, A549 tox inactive, KB-3-1 tox 16µM, Nrf2 inh inactive, Giardia kill inactive and KB-V1 cytotox inconclusive.
`COC(=O)c1ccc(OCCOCCOc2cccc3ccc(C)nc23)cc1` gave PI4K2A block inactive, A549 tox inactive, KB-3-1 tox inactive, Nrf2 inh inactive, Giardia kill inactive and KB-V1 cytotox 15µM.
`Cn1c2c(c(=O)n(C)c1=O)C(C(F)(F)F)(C(F)(F)F)N=C(CCC1CCCCC1)N2` gave PI4K2A block inactive, A549 tox inconclusive, KB-3-1 tox 23µM, Nrf2 inh inconclusive, Giardia kill inactive and KB-V1 cytotox inconclusive.
Screening CC(C)c1nn2c(=O)cc(COC(=O)c3ccccc3NC(=O)C3CCCCC3)nc2s1 returned PI4K2A block inactive and A549 tox inactive.
N#Cc1cccc(OC[C@@H](O)CN2CCC(C(O)(c3ccccc3)c3ccccc3)CC2)c1 was read as PI4K2A block inactive.
Cc1ccc(S(=O)(=O)N(C)CCN(C)c2nc(-c3cccs3)nc3ccccc23)cc1 was read as A549 tox inactive, Nrf2 inh inactive and Giardia kill inactive.
CCOC(=O)C1=CCN(S(=O)(=O)c2ccccc2Br)C1c1cccc(Cl)c1 (stereo not drawn) was read as PI4K2A block inactive, KB-3-1 tox inactive and KB-V1 cytotox inactive.
For O=C(/C=C/c1ccccc1)Nc1ccc(CN2CCOCC2)cc1 the results were PI4K2A block inactive, A549 tox inactive, KB-3-1 tox inactive, Nrf2 inh inactive, Giardia kill inactive and KB-V1 cytotox inactive.
CCC(=O)N1CCN(c2ccc(NC(=O)c3ccc([N+](=O)[O-])o3)cc2)CC1 was read as PI4K2A block inactive, A549 tox inconclusive, KB-3-1 tox inconclusive, Nrf2 inh inactive, Giardia kill inconclusive and KB-V1 cytotox inconclusive.
COc1ccccc1N1CCN(C(=O)C2CCCN(S(=O)(=O)c3ccc4c(c3)oc(=O)n4C)C2)CC1 (stereo not drawn) was read as PI4K2A block inactive, A549 tox inactive, KB-3-1 tox 10µM!, Nrf2 inh inconclusive, Giardia kill inactive and KB-V1 cytotox inconclusive.
Screening c1csc(CNc2ncnc3cc(-c4ccc5c(c4)OCO5)ccc23)c1 returned A549 tox inactive and Nrf2 inh inactive.

Bioassay records deposited in PubChem by National Center for Advancing Translational Sciences (NCATS).
